Test results: the supplement of paper PMC4466140

What was measured:
Experiment in all cases: SPOT peptide array binding signal intensity (averaged, normalized) (arbitrary units (background-subtracted, floor 0; scale differs between SH3 domains)); higher = stronger binding of the SH3 domain to the peptide
SpBzz1-D2 = target: SpBzz1-D2
How it was run: (§1)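 Detection of bound protein relied on anti-GST antibody, an HRP anti-mouse secondary and luminol, with imaging and quantification in Genespotter. The bound protein was GST-fused SH3 domains from four yeast species, incubated at 10 μg/ml overnight at 4°C in TBS-based blocking buffer on cellulose membranes carrying synthetic 15-mer peptides with cysteines replaced by serines. Binding signal is normalized, background-subtracted spot intensity averaged over replicates, in arbitrary units that differ between domains.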

SpCyk3 = target: SpCyk3
How it was run: as §1

SpHof1 = target: SpHof1
How it was run: as §1

SpHof1-2 = target: SpHof1-2
How it was run: as §1

SpHof1-3 = target: SpHof1-3
How it was run: as §1

SpHse1 = target: SpHse1
How it was run: as §1

SpLsb1 = target: SpLsb1
How it was run: as §1

SpLsb4 = target: SpLsb4
How it was run: as §1

SpMyo1 = target: SpMyo1
How it was run: as §1

SpNbp2 = target: SpNbp2
How it was run: as §1

SpPex13 = target: SpPex13
How it was run: as §1

SpRvs167 = target: SpRvs167
How it was run: as §1

SpSla1-D1-D2 = target: SpSla1-D1-D2
How it was run: as §1

SpSla1-D3 = target: SpSla1-D3
How it was run: as §1

AgAbp1 = target: AgAbp1
How it was run: as §1

AgBbc1 = target: AgBbc1
How it was run: as §1

AgBem1-D1 = target: AgBem1-D1
How it was run: as §1

AgBzz1-D1 = target: AgBzz1-D1
How it was run: as §1

AgBzz1-D2 = target: AgBzz1-D2
How it was run: as §1

AgCyk3 = target: AgCyk3
How it was run: as §1

AgFus1 = target: AgFus1
How it was run: as §1

AgHof1 = target: AgHof1
How it was run: as §1

AgHse1 = target: AgHse1
How it was run: as §1

AgLsb1 = target: AgLsb1
How it was run: as §1

AgLsb4 = target: AgLsb4
How it was run: as §1

AgMyo5 = target: AgMyo5
How it was run: as §1

AgNbp2 = target: AgNbp2
How it was run: as §1

AgRvs167 = target: AgRvs167
How it was run: as §1

AgSho1 = target: AgSho1
How it was run: as §1

AgSla1-D1-D2 = target: AgSla1-D1-D2
How it was run: as §1

AgSla1-D3 = target: AgSla1-D3
How it was run: as §1

CaAbp1-D1 = target: CaAbp1-D1
How it was run: as §1

CaAbp1-D2 = target: CaAbp1-D2
How it was run: as §1

CaBbc1 = target: CaBbc1
How it was run: as §1

CaBem1-D1 = target: CaBem1-D1
How it was run: as §1

CaBzz1-D1 = target: CaBzz1-D1
How it was run: as §1

CaBzz1-D2 = target: CaBzz1-D2
How it was run: as §1

CaCyk3 = target: CaCyk3
How it was run: as §1

CaFus1 = target: CaFus1
How it was run: as §1

CaHof1 = target: CaHof1
How it was run: as §1

CaHse1 = target: CaHse1
How it was run: as §1

CaLsb1 = target: CaLsb1
How it was run: as §1

CaLsb4 = target: CaLsb4
How it was run: as §1

CaMyo5 = target: CaMyo5
How it was run: as §1

## QLLNPNRRAPRRPLS
SpBzz1-D2
  SPOT peptide array binding signal intensity: 130
SpCyk3
  SPOT peptide array binding signal intensity: 6
SpHof1
  SPOT peptide array binding signal intensity: 134
SpHof1-2
  SPOT peptide array binding signal intensity: 25
SpHof1-3
  SPOT peptide array binding signal intensity: 148
SpHse1
  SPOT peptide array binding signal intensity: 178
SpLsb1
  SPOT peptide array binding signal intensity: 61.5
SpLsb4
  SPOT peptide array binding signal intensity: 1750
SpMyo1
  SPOT peptide array binding signal intensity: 390
SpNbp2
  SPOT peptide array binding signal intensity: 440
SpPex13
  SPOT peptide array binding signal intensity: 20
SpRvs167
  SPOT peptide array binding signal intensity: 34
SpSla1-D1-D2
  SPOT peptide array binding signal intensity: 3
SpSla1-D3
  SPOT peptide array binding signal intensity: 2

## GATNNAPTLPKRKNP
AgAbp1
  SPOT peptide array binding signal intensity: 94.5
AgBbc1
  SPOT peptide array binding signal intensity: 80.5
AgBem1-D1
  SPOT peptide array binding signal intensity: 15
AgBzz1-D1
  SPOT peptide array binding signal intensity: 60.2
AgBzz1-D2
  SPOT peptide array binding signal intensity: 21
AgCyk3
  SPOT peptide array binding signal intensity: ≤ 0
AgFus1
  SPOT peptide array binding signal intensity: 15.5
AgHof1
  SPOT peptide array binding signal intensity: 32.9
AgHse1
  SPOT peptide array binding signal intensity: ≤ 0
AgLsb1
  SPOT peptide array binding signal intensity: 11.4
AgLsb4
  SPOT peptide array binding signal intensity: 2730
AgMyo5
  SPOT peptide array binding signal intensity: ≤ 0
AgNbp2
  SPOT peptide array binding signal intensity: 7.25
AgRvs167
  SPOT peptide array binding signal intensity: 47.3
AgSho1
  SPOT peptide array binding signal intensity: 3.75
AgSla1-D1-D2
  SPOT peptide array binding signal intensity: 7
AgSla1-D3
  SPOT peptide array binding signal intensity: 0.75
CaAbp1-D1
  SPOT peptide array binding signal intensity: 131
CaAbp1-D2
  SPOT peptide array binding signal intensity: 155
CaBbc1
  SPOT peptide array binding signal intensity: 532
CaBem1-D1
  SPOT peptide array binding signal intensity: 6
CaBzz1-D1
  SPOT peptide array binding signal intensity: 232
CaBzz1-D2
  SPOT peptide array binding signal intensity: ≤ 0
CaCyk3
  SPOT peptide array binding signal intensity: 2.75
CaFus1
  SPOT peptide array binding signal intensity: ≤ 0
CaHof1
  SPOT peptide array binding signal intensity: 1.25
CaHse1
  SPOT peptide array binding signal intensity: 2.25
CaLsb1
  SPOT peptide array binding signal intensity: 0.5
CaLsb4
  SPOT peptide array binding signal intensity: 4150
CaMyo5
  SPOT peptide array binding signal intensity: 3
